Shown are actives, neighbours in structure and some others; about 4.4% of the full set was active somewhere.
SKKanGAS inh: blocks kanamycin growth of S. pyogenes SKKanGAS strain. BacTiter-Glo, 6 h. inhibition, % at 7.5 µM. 300,000 tested, 1.3% active;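 active = mean replicate score, as percent of positive control median, at least 50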;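 note: strain carries kanamycin resistance gene driven by streptokinase promoter and grows in 40 µg/ml kanamycin; loss of luminescence reflects streptokinase promoter inhibition or plain growth inhibition; 0% = median of DMSO wells and 100% = positive control at its reference dose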
PfHsp90 yeast 2: reduces growth (ATP signal) of yeast expressing P. falciparum Hsp90 | inhibition, % at 9.4 µM | 310,000 tested, 0.32% active | S. cerevisiae expressing PfHsp90, BacTiter-Glo ATP, 48 h; yeast lacking PDR1 and PDR3 efflux regulators;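 active = every replicate shows inhibition above about 80%, whatever the replicate mean, limit read from the data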;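 note: 0% = DMSO neutral controls and 100% = 20 µM radicicol positive controls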
TIM10 inh: inhibits growth of TIM10 yeast strain; S. cerevisiae TIM10 strain growth, BacTiter-Glo luminescence, 24 h; inhibition, % at 10 µM; 330,000 tested, 1.4% active;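 active = inhibition of 40% or more at the single tested concentration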;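 note: wild-type TIM10 isogenic control strain grown at permissive 25 °C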
tim10-1 inh: inhibits growth of tim10-1 mutant yeast. S. cerevisiae tim10-1 ts strain growth, BacTiter-Glo, 24 h. inhibition, % at 20 µM. 330,000 tested, 2.2% active;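 active = inhibition of at least 40%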;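 note: mutant grown at 25 °C; 0% = DMSO wells with yeast and 100% = wells holding no yeast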
tim23-1 inh: growth inhibitors of tim23-1 mutant yeast | S. cerevisiae tim23-1 growth, BacTiter-Glo luminescence, 24 h | inhibition, % at 20 µM | 330,000 tested, 1.3% active | AID 463212;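 active = growth inhibition of the mutant yeast at or above 50%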;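 note: temperature-sensitive mutant grown at 25 °C; plate controls were DMSO-treated mutant yeast for no effect and medium wells lacking yeast for full effect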
tim10 confirm: confirmation of TIM10 yeast growth inhibitors | shares compounds with TIM10 inh | inhibition, % at 10 µM | 4,600 tested, 63% active | S. cerevisiae tim10 strain growth, BacTiter-Glo luminescence, 24 h | AID 463215;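 active = inhibition of yeast growth at or above a set limit in either of two replicates at 10 µM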;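 note: this counterscreen used the strain with wild-type TIM10; 0% = yeast with DMSO and 100% = medium wells lacking yeast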
tim23-1 conf: tim23-1 yeast growth inhibition, confirmed | AID 463218 | 4,400 tested, 83% active | inhibition, % at 20 µM | shares compounds with tim23-1 inh | S. cerevisiae tim23-1 growth, BacTiter-Glo luminescence, 24 h;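 active = inhibition above about 39% in either of two replicate wells at 20 µM, limit read from the data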;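 note: temperature-sensitive tim23-1 mutant grown at 25 °C; 0% = DMSO wells with yeast and 100% = medium wells without yeast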
* = called active by the depositor; u = inconclusive; x = no result shown.

SMILES | SKKanGAS inh | PfHsp90 yeast 2 | TIM10 inh | tim10-1 inh | tim23-1 inh | tim10 confirm | tim23-1 conf
COc1ccc(-n2c(C)cc(C(=O)CSc3ccc(NC(C)=O)cc3)c2C)cc1 | 2.6 | -4.4 | 41.0* | 30.3 | 62.0* | 31.2 | 48.9*
C=CCn1cc(C(=O)NCCCN(CC)CC)c(=O)c2cc(S(=O)(=O)N3CCC(C)CC3)ccc21 | -1.8 | -3.9 | 2.2 | 6.3 | -1.3 | x | x
CCc1ccc2[nH]c(=O)c(C(c3nnnn3Cc3ccccc3)N3CCOCC3)cc2c1 (stereo unspecified) | -5.7 | 3.0 | -3.1 | 29.8 | 12.6 | x | x
Cc1ccc(C)c(OCCC(=O)Nc2cccc(S(=O)(=O)N3CCCCC3)c2)c1 | x | x | 18.2 | 17.5 | 20.0 | x | x
CCOC(=O)c1c(C)[nH]c(C(=O)COC(=O)COc2ccccc2C=O)c1C | 2.5 | -20.1 | 53.3* | 23.0 | 53.7* | 51.1* | 62.3*
CCCC(=O)NC(=S)Nc1cccc(NC(=O)c2ccccc2Cl)c1 | 2.4 | 2.0 | 44.8* | 36.4 | 53.5* | 39.4* | 44.0*
O=Cc1cn(-c2ccccc2)nc1-c1ccccc1 | -6.3 | -5.0 | 57.9* | 39.6 | 68.3* | 63.8* | 69.5*
O=C(c1ccco1)N1CCN(c2nc(-c3ccc(F)cc3)cs2)CC1 | -0.7 | 4.3 | 44.3* | 32.0 | 82.1* | 17.0 | 34.5
COCCNC(=O)CCC1CCN(Cc2cccc(Oc3ccccc3)c2)CC1 | -0.7 | -23.5 | -6.6 | -27.8 | 3.6 | x | x
COc1ccccc1OCCC(=O)Nc1cccc(S(=O)(=O)N2CCOCC2)c1 | x | 13.3 | 6.1 | 4.9 | 8.2 | x | x
COc1ccc2c(c1)[C@@H]1[C@H](CO2)[C@H](c2ccccc2)[C@]2(C)C(=O)Nc3ccc(C)cc3C(=O)N12 | x | 15.9 | 42.2* | 34.7 | 58.4* | 35.2* | 57.0*
O=C(Nc1nc(-c2nc3ccccc3s2)cs1)c1ccco1 | -2.9 | -39.3 | -35.2 | -6.4 | -11.6 | x | x
Cc1cc2cc(C=O)c(Cl)nc2cc1C | 1.0 | 7.3 | 44.5* | 34.3 | 64.2* | 28.1* | 80.6*
Cc1ccc(C(=O)C(C)OC(=O)c2ccccc2[N+](=O)[O-])cc1 (stereo unspecified) | 5.3 | -15.3 | -22.7 | -14.1 | 1.5 | x | x
CN(c1ccccc1)S(=O)(=O)c1ccc(NC(=O)c2ccc(-c3ccccc3)cc2)cc1 | 9.1 | x | 39.9 | 27.0 | 17.6 | x | x
COc1ccc2oc(C(=O)OCC(=O)Nc3ccc(C(=O)N(C)C)cc3)c(C)c2c1 | -5.9 | 17.6 | -5.4 | 1.7 | 12.9 | x | x
Nc1c(C(=O)Nc2ccccc2)sc2nc(-c3ccco3)ccc12 | 18.5 | x | 67.5* | 35.8 | 63.7* | 63.5* | 85.2*
CCCC(=O)NC(=S)NNC(=O)c1ccc([N+](=O)[O-])cc1 | -8.4 | 9.7 | 8.6 | 18.6 | 12.0 | x | x
Cn1cnnc1SCCNS(=O)(=O)c1cccc([N+](=O)[O-])c1 | 21.4 | -9.3 | 0.3 | -0.1 | -2.7 | x | x
COc1ccc(Cl)cc1NC(=O)CN(C)C(=O)/C=C/c1ccco1 | x | -5.0 | 8.1 | 16.1 | 20.9 | x | x
Cc1ccc2nc(-c3ccc4c(c3)OCCO4)cn2c1 | -9.0 | -5.7 | 74.3* | 34.4 | 51.2* | 75.6* | 52.1*
COc1ccc2[nH]c(C(=O)N3CCN(Cc4ccccc4)CC3)cc2c1OC | -11.3 | 10.6 | 13.9 | 4.3 | 28.8 | x | x
CC(C)(C)OC(=O)N1CCC(C(=O)Nc2cccc(C(=O)NCc3ccccc3)c2)CC1 | x | -4.3 | x | x | x | x | x
CCc1ccc(/C=N/n2c(COc3ccccc3)n[nH]c2=S)cc1 | 29.5 | 4.6 | 44.4* | 28.3 | 60.6* | 42.0* | 36.9
Cc1oc(-c2cccc(Cl)c2)nc1CS(=O)(=O)CC(=O)NCc1ccco1 | -8.4 | -20.9 | 6.2 | 19.1 | 18.5 | x | x
SMILES | SKKanGAS inh | PfHsp90 yeast 2 | TIM10 inh | tim10-1 inh | tim23-1 inh | tim10 confirm | tim23-1 conf
C=CCOc1cccc(C(=O)/C=C2/C(=O)Nc3ccccc32)c1 | 4.1 | -47.8 | 85.1* | 20.7 | 75.5* | 79.7* | -5.5
CC(=O)Nc1ccc(SCC(=O)c2cc(C)n(-c3ccccc3)c2C)cc1 | -1.6 | -27.7 | 47.9* | 35.1 | 53.9* | 43.9* | 53.3*
Cc1ccccc1OCC(=O)O/N=C(\N)Cc1ccc(Cl)cc1 | 5.4 | 2.6 | 83.8* | 19.0 | 81.9* | 79.4* | 59.5*
CN1C(=O)/C(=C/c2cccc(Cl)c2)Sc2ccc(C(=O)N3CCOCC3)cc21 | u | -20.7 | 10.4 | 8.2 | 10.8 | x | x
Cc1ccc(S(=O)(=O)Nc2cccc3cccnc23)c([N+](=O)[O-])c1 | u | x | 46.0* | 23.2 | 51.6* | 35.2* | 52.5*
Cc1ccc(O)c(N=Nc2nccs2)c1 | x | 112.4* | 50.1* | 26.3 | 72.3* | 68.1* | 70.8*
O=C(CCN1C(=O)C2C3C=CC(C4CC34)C2C1=O)Oc1ccccc1 (stereo unspecified) | 0.9 | x | -3.4 | 11.4 | 10.8 | x | x
COc1ccccc1CC(=O)Nc1ccc(S(=O)(=O)N2CC(C)CC(C)C2)cc1 (stereo unspecified) | x | 3.8 | 1.5 | 11.7 | 16.3 | x | x
CCOC(=O)N1CCN(CC(O)COc2ccc(C)c(C)c2)CC1 (stereo unspecified) | -1.6 | 0.6 | 7.5 | -0.5 | 0.1 | x | x
O=C(Nc1ccc2nn(-c3ccc(F)cc3)nc2c1)c1cccnc1 | -1.6 | 31.0 | 11.9 | -3.4 | 14.1 | x | x
CC(=O)Nc1sc2c(c1-c1nc3ccccc3s1)CCN(C(C)C)C2 | x | -4.7 | 66.3* | 34.8 | 53.6* | 63.2* | 59.6*
COc1ccc(OC)c(N/C=C/C(=O)c2ccccc2)c1 | -4.3 | -19.3 | 44.3* | -1.7 | 62.0* | 26.2 | 82.8*
CCOC(=O)c1cnc2c(C)c(Cl)ccc2c1NCCCN1CCOCC1 | -3.0 | -12.9 | 65.3* | 33.3 | 50.8* | 59.8* | 41.1*
O=c1c2c3c(sc2ncn1/N=C/c1ccc(Br)o1)CCCC3 | -3.8 | -14.5 | 43.6* | 37.0 | 51.4* | 46.4* | 54.0*
CCOc1ccc(N2CC(C(=O)Nc3cc(OCC)c(N4CCOCC4)cc3OCC)CC2=O)cc1 (stereo unspecified) | x | -2.1 | 4.2 | -7.0 | 1.6 | x | x
NNC(=O)c1cc2cc(OC(F)(F)F)ccc2[nH]1 | 15.9 | 24.9 | 50.4* | 28.6 | 57.6* | 40.4* | 49.7*
C/C(CC(=O)Nc1ccc(N(C)C)cc1)=N\NC(=O)c1ccc([N+](=O)[O-])cc1 | 3.0 | 2.8 | 3.6 | 4.3 | -7.1 | x | x
COc1ccccc1CN(Cc1nc2ccccc2c(=O)[nH]1)C(=O)Nc1ccccc1C | -4.1 | -2.8 | 13.2 | 24.7 | 26.5 | x | x
CC(=O)c1ccc2c(c1)N(CCCN1CCC(CCO)CC1)c1ccccc1S2 | x | -4.4 | 8.6 | -11.1 | -32.0 | x | x
OCCCn1c(C(CO)Nc2nc(-c3ccc(Cl)cc3)cs2)nc2ccccc21 (stereo unspecified) | 8.2 | 5.4 | 9.6 | 4.9 | 21.4 | x | x
O=C(CCN1C(=O)C2CCCCC2C1=O)N1CCN(S(=O)(=O)c2c(F)cccc2F)CC1 (stereo unspecified) | 3.8 | -15.0 | -5.8 | 3.9 | -1.2 | x | x

Screening data as filed in PubChem.
